The target of assay [1] is Death-associated protein kinase 1 (Homo sapiens) (UniProt P53355). As to conditions: at 1 µM.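 Note: each value is a mean inhibition figure.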
For assay [2], the target named is T1, Serine/threonine-protein kinase DCLK2 (Homo sapiens) (UniProt Q8N568).
T1 sequence (whole entry): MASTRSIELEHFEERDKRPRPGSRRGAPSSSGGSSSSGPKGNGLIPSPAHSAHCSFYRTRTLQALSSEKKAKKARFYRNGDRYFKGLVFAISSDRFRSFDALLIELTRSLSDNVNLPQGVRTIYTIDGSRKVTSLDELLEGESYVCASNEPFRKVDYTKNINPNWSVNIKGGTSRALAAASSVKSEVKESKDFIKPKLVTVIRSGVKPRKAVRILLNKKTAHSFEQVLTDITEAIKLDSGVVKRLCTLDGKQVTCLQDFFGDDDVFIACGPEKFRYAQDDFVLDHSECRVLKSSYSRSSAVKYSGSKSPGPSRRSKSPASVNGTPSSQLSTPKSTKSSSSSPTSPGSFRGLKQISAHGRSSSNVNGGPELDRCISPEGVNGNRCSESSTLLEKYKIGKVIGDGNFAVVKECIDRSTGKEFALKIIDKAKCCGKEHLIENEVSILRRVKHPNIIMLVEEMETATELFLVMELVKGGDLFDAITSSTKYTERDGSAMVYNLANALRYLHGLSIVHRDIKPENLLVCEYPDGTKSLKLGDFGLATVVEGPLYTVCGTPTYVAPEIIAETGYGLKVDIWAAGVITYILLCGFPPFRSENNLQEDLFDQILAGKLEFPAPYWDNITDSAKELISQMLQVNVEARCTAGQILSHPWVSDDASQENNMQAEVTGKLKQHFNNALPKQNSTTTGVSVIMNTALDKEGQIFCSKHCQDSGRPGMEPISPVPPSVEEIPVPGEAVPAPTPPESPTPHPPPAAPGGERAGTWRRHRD
The conditions noted are these: at 0.1 µM.

The target in assay [3] is T1, Serine/threonine-protein kinase DCLK2 (Homo sapiens). The conditions noted are these: at 1 µM.
The target of assay [4] is MAP kinase-activated protein kinase 2 (Homo sapiens) (UniProt P49137). The conditions noted are these: at 0.1 µM.
Assay [5] has the same target. The conditions noted are these: at 1 µM.
Assay [6] concerns the target MAP kinase-activated protein kinase 3 (Homo sapiens) (UniProt Q16644). As to conditions: at 0.1 µM.
For assay [7] the target is unchanged. The conditions noted are these: at 1 µM.
For assay [8], the target named is Serine/threonine-protein kinase MARK1 (Homo sapiens) (UniProt Q9P0L2). As to conditions: at 0.1 µM.
The target is the same in assay [9]. The conditions noted are these: at 1 µM.
In assay [10] the target is MAP/microtubule affinity-regulating kinase 3 (Homo sapiens) (UniProt P27448). The conditions noted are these: at 0.1 µM.
The target is the same in assay [11]. The conditions noted are these: at 1 µM.
For assay [12], the target named is T2, MAP/microtubule affinity-regulating kinase 4 (Homo sapiens) (UniProt Q96L34).
T2 sequence (whole entry): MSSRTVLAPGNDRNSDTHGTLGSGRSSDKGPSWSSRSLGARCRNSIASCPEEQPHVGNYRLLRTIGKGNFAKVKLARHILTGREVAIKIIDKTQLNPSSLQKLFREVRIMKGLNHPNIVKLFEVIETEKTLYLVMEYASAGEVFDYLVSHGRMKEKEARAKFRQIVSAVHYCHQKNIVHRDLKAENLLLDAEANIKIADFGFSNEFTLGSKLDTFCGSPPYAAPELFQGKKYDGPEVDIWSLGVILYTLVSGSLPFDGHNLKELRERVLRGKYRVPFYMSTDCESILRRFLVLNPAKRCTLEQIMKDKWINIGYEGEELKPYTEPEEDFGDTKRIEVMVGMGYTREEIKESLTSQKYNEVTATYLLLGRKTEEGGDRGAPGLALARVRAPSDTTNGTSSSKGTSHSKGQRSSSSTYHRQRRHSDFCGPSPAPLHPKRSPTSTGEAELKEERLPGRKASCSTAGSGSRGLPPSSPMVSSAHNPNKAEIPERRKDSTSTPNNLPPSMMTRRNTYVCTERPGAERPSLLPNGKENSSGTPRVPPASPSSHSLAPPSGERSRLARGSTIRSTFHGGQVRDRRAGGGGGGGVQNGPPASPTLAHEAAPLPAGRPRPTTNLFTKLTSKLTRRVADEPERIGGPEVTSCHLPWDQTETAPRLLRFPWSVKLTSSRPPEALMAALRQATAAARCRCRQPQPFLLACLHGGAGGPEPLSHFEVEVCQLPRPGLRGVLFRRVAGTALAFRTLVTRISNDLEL
As to conditions: at 0.1 µM.

Assay [13] deals with T2, MAP/microtubule affinity-regulating kinase 4 (Homo sapiens). As to conditions: at 1 µM.
For assay [14], the target named is Maternal embryonic leucine zipper kinase (Homo sapiens) (UniProt Q14680). The conditions noted are these: at 0.1 µM.
For assay [15] the target is unchanged. As to conditions: at 1 µM.
Assay [16] has as its target MAP kinase-interacting serine/threonine-protein kinase 1 (Homo sapiens) (UniProt Q9BUB5). As to conditions: at 0.1 µM.
Assay [17] has the same target. As to conditions: at 1 µM.
Assay [18] has as its target MAP kinase-interacting serine/threonine-protein kinase 2 (Homo sapiens) (UniProt Q9HBH9). The conditions noted are these: at 0.1 µM.
Assay [19] has the same target. The conditions noted are these: at 1 µM.
The target in assay [20] is Serine/threonine-protein kinase MARK2 (Homo sapiens) (UniProt Q7KZI7). The conditions noted are these: at 0.1 µM.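 Note: mean percent inhibition of PAR-1Balpha kinase activity, reported from the GSK PKIS screen.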
Sequence of Serine/threonine-protein kinase MARK2 (Homo sapiens) (Q7KZI7 whole entry): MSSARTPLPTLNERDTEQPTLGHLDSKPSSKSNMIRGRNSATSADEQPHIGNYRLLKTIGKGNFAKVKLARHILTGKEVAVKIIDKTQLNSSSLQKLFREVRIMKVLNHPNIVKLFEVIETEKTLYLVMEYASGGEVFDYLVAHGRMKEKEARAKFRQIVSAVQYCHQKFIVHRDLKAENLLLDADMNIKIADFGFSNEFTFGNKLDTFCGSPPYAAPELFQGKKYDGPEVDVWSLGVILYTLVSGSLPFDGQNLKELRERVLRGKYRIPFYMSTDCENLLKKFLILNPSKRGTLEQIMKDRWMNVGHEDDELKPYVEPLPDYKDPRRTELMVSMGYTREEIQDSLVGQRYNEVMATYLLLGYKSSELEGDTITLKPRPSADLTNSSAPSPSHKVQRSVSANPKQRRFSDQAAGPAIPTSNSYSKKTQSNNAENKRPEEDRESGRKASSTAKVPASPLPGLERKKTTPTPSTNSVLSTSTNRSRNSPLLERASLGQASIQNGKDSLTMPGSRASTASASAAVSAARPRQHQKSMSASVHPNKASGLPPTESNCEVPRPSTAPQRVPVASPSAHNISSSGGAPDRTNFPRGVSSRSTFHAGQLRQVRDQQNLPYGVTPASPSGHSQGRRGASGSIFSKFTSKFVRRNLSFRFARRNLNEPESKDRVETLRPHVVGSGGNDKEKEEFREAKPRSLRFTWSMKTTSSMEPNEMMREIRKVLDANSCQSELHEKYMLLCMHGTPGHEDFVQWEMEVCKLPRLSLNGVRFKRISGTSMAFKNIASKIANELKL

Sequence of MAP kinase-activated protein kinase 3 (Homo sapiens) (Q16644 whole entry, looked up): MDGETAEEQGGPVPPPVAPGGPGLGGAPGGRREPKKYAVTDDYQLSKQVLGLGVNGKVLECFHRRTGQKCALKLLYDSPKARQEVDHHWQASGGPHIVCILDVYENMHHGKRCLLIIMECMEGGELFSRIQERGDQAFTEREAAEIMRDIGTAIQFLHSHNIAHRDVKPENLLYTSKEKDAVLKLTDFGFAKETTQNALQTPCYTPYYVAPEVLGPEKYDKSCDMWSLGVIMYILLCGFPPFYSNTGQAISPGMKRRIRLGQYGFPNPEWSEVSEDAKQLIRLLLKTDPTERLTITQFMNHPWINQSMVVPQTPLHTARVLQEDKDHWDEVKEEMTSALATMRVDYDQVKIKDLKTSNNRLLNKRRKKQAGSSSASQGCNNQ
Sequence of Death-associated protein kinase 1 (Homo sapiens) (P53355 whole entry, looked up): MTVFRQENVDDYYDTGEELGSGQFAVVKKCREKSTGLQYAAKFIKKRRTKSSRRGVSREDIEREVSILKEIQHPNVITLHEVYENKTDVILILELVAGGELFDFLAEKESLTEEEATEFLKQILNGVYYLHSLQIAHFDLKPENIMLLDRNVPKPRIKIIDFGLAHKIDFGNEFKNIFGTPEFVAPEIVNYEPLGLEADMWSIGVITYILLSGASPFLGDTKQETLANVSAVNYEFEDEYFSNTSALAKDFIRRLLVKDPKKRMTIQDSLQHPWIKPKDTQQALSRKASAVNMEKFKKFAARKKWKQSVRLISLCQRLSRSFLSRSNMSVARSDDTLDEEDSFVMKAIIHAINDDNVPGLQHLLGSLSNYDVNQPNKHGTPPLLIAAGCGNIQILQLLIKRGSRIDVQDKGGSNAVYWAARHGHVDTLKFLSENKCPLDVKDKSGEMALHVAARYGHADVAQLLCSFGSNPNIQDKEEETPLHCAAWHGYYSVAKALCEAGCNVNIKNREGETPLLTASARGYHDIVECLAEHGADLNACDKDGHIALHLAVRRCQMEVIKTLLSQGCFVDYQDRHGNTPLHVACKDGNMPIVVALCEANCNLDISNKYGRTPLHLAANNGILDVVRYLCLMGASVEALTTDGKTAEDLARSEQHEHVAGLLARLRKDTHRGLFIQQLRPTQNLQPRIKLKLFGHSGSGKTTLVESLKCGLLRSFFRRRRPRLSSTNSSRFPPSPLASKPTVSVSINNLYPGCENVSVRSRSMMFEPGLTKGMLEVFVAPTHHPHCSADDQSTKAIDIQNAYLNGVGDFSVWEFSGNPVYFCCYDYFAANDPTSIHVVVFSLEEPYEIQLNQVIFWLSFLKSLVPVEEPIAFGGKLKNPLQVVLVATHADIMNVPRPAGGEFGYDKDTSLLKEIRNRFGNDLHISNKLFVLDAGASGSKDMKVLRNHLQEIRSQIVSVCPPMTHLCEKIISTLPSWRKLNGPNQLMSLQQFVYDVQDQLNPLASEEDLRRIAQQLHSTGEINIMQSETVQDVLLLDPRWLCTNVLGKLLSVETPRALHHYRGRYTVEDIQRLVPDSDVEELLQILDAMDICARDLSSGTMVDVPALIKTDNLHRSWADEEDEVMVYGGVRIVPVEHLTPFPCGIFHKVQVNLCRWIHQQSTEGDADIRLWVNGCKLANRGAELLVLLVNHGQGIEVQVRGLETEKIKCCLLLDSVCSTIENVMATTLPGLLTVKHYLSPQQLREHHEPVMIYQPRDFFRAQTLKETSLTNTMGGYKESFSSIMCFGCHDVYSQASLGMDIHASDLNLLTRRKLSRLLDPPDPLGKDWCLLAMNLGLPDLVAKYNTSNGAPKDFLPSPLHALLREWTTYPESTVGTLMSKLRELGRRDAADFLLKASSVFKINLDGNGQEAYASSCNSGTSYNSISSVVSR
Sequence of MAP kinase-interacting serine/threonine-protein kinase 1 (Homo sapiens) (Q9BUB5 whole entry, looked up): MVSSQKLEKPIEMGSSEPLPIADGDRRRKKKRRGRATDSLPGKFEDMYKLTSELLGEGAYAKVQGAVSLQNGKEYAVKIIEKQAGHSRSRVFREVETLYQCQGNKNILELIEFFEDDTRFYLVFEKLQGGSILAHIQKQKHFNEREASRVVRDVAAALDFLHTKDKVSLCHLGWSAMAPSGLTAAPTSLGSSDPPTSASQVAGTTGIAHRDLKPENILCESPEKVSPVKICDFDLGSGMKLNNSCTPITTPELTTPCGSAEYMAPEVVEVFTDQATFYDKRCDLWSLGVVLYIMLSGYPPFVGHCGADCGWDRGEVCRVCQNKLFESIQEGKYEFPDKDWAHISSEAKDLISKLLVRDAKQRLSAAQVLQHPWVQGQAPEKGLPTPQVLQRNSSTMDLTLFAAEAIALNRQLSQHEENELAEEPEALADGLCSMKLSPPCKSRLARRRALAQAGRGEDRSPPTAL
Sequence of Serine/threonine-protein kinase MARK1 (Homo sapiens) (Q9P0L2 whole entry, looked up): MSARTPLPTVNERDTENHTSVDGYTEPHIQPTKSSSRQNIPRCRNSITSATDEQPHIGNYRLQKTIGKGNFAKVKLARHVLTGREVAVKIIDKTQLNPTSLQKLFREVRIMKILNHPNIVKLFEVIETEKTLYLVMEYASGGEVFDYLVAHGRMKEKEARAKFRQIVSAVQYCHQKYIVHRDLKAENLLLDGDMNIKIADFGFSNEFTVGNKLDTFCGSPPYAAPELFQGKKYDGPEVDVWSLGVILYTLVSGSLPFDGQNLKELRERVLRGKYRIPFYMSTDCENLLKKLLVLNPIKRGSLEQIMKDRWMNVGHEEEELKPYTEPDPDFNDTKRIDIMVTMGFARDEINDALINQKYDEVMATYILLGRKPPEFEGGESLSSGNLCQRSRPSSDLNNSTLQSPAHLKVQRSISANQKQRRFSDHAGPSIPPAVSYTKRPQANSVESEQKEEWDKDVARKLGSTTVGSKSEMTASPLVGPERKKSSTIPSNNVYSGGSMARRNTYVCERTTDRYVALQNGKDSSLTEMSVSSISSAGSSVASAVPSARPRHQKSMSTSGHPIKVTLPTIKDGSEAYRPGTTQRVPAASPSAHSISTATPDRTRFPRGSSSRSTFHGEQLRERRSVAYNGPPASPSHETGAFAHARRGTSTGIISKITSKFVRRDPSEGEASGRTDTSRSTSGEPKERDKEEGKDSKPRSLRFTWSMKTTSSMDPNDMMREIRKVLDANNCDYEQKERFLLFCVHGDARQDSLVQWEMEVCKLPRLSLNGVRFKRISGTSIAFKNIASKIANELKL
Sequence of MAP kinase-activated protein kinase 2 (Homo sapiens) (P49137 whole entry, looked up): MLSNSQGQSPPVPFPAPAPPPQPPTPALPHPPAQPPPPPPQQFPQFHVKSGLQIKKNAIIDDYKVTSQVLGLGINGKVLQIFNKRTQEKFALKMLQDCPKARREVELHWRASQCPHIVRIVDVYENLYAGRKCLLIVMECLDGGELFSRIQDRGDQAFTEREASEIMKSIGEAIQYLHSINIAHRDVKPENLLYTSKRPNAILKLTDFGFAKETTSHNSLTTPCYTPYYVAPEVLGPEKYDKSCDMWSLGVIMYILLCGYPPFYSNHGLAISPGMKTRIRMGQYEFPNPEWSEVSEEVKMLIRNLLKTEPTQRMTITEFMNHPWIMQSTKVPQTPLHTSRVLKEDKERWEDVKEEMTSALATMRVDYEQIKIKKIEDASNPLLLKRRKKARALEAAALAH
Sequence of Maternal embryonic leucine zipper kinase (Homo sapiens) (Q14680 whole entry, looked up): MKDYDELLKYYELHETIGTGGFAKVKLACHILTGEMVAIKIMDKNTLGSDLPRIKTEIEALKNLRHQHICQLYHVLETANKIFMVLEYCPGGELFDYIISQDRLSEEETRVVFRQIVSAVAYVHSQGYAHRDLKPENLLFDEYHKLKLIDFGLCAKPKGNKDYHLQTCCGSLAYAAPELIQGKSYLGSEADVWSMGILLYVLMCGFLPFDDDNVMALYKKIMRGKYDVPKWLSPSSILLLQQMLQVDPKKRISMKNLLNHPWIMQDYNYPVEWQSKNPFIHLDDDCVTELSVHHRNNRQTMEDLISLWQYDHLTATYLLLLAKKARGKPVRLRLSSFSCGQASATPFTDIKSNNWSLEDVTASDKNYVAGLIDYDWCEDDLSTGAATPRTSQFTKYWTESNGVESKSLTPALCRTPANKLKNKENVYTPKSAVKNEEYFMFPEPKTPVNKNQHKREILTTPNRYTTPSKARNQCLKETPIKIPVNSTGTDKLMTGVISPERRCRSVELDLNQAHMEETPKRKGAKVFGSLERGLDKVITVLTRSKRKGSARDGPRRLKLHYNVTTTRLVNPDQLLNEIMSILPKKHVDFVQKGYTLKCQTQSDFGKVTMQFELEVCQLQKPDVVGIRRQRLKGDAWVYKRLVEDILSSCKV

Consider `CCS(=O)(=O)c1ccc(OC)c(Nc2ncc(-c3cccc(-c4ccccc4F)c3)o2)c1`, for which the inhibition – broadly, the change of the read-out against control, counted positive when it falls – in [1] was -0.11%; in assay [2] it was 1.37%; in assay [3], -3.8%; in assay [4], 0.06%; in [5], -0.23%; in assay [6] it was 1.08%. The inhibition in [7] was 1.04%; in assay [8], 1.41%; in assay [9] it was 0.75%; in assay [10], -0.41%; in [11], 7.39%; in assay [12] it was 1.24%. Besides, the inhibition in assay [13] came to 1.22%; in [14], 1.52%; in [15], 3.29%; in assay [16], 1.34%; in assay [17], 4.69%; in assay [18], 0.34%. For the same compound, the results for the inhibition in assay [19] and in assay [20] were 3.99% and -5.23%, respectively.
Turning to `COC(=O)Nc1nc2ccc(Sc3ccc(NC(=O)Nc4cc(C(F)(F)F)ccc4F)cc3)cc2[nH]1`, the inhibition in assay [1] is 4.23%; in [2], -1.02%; in [3] it was 0.05%; in assay [4], 0.97%; in assay [5] it was 0.6%; in [6], 4.28%. Also, the inhibition was 12.6% in assay [7]; 1.73% in [8]; 2.38% in assay [9]; 1.35% in assay [10]; 1.81% in [11]; -1.27% in [12]. Besides, the inhibition in assay [13] was -0.2%; in assay [14], -2.18%; in assay [15], -2.88%; in assay [16], -0.03%; in assay [17], 4.58%; in assay [18], 0.6%. The figures for the inhibition in assay [19] and in assay [20] were 1.48% and 0.92%, respectively.
For the compound `COc1cccc(-n2cnc3c(N/N=C/c4ccncc4)ncnc32)c1`, the inhibition in assay [1] was -2.81%; in assay [2], -3.07%; in assay [3], -0.03%; in assay [4] it was -0.39%; in assay [5], -0.48%; in [6], -0.9%. The inhibition in assay [7] is -2.07%; in assay [8], 1.01%; in assay [9], 6.09%; in assay [10] it was 1.08%; in [11], 3.88%; in [12] it was 0.84%. The inhibition was 4.83% in assay [13]; -1.92% in assay [14]; -4.7% in assay [15]; 0.43% in assay [16]; 16.5% in [17]; 3.13% in [18]. For the same compound, the inhibition in [19] came to 13.7%; in assay [20], 0.99%.
As for `O=C(Nc1ccc(Oc2ccc3[nH]c(NC(=O)c4ccccc4)nc3c2)cc1)Nc1cc(C(F)(F)F)ccc1F`, the inhibition was 5.19% in assay [1]; -1.34% in [2]; -0.03% in assay [3]; 1.97% in assay [4]; 1.81% in assay [5]; 4.88% in assay [6]. Also, the inhibition in assay [7] turned out to be 16.7%; in assay [8], 2.51%; in assay [9], 5.14%; in assay [10] it was 3.79%; in assay [11], 22.9%; in assay [12] it was 0.56%. Further, the inhibition was 3.1% in assay [13]; 3.83% in assay [14]; 2.36% in assay [15]; 3.79% in [16]; 21% in assay [17]; 2.44% in assay [18]. Moreover, the inhibition in assay [19] was 22.1%; in assay [20], -0.01%.
In the case of `CN(C)c1ccc2c(c1)/C(=C/Nc1ccc(S(N)(=O)=O)cc1)C(=O)N2`, the inhibition in assay [1] amounted to 1.27%; in assay [2], 1.9%; in assay [3], 5.58%; in assay [4], 0.97%; in assay [5], 1.33%; in assay [6], 0.95%. Besides, the inhibition in assay [7] is -0.05%; in assay [8], 6.96%; in assay [9], 36.4%; in assay [10] it was 6.41%; in [11] it was 32.7%; in assay [12], 6.9%. Further, the inhibition worked out at 32.5% in assay [13]; 3.82% in assay [14]; 20.4% in [15]; 1.64% in assay [16]; 9.3% in [17]; 1.66% in assay [18]. The values for the inhibition in assay [19] and in assay [20] were 3.67% and 3.86%, respectively.
For `NC(=O)c1cc(-c2ccc(F)cc2)cc(-c2ccncc2)c1N`, the inhibition in [1] was 1.25%; in assay [2] it was -0.12%; in assay [3], -0.85%; in assay [4], 2.21%; in assay [5], 1.35%; in assay [6], 4.03%. The inhibition in [7] is 5.82%; in assay [8], 2.29%; in [9], 4.17%; in assay [10], 3.27%; in assay [11], -2.7%; in [12] it was 1.2%. Besides, the inhibition in [13] was 2.29%; in assay [14], 2.86%; in assay [15], 4.94%; in assay [16] it was 3.36%; in [17], 12.1%; in assay [18], 1.44%. Further, the results for the inhibition in assay [19] and in [20] were 3.34% and 0.15%, respectively.

(Values after ChEMBL document CHEMBL1961873, “Compounds: GSK PKIS; Assays: Nanosyn kinase panel” (2012).)
